The values below come from PubChem BioAssay (NCI).

The structures appear in SMILES notation. This is part of a sample that, as a whole, favours compounds with a hit. Of some 79,000 tested, about 15% had one in any assay. A number with no mark means an inactive call. Active and inactive are the calls of the source. No stated cut-off is given here; in the data, active means growth inhibition above about 70%; inactive means the rest.

Experiment [1] can be described thus: NCI Yeast Anticancer Drug Screen. Data for the rad50 strain (AID 155).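 Further: 0% = growth of vehicle-only cultures of the same strain.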 The following applies: S. cerevisiae rad50 strain growth inhibition, hits give high values. In outline:
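Compounds were tested on a yeast strain with an engineered DNA damage repair alteration; the reported value is growth inhibition normalised to vehicle treatment.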

A short description of experiment [2]: NCI Yeast Anticancer Drug Screen. Data for the mec2-1 strain (AID 157). The following applies: S. cerevisiae mec2-1 strain, hits give high values. In outline:
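Test agents were screened against the mec2-1 yeast strain, with defined DNA repair or cell cycle alteration. Growth was scored as inhibition against vehicle-only controls.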

Experiment [3] can be described thus: NCI Yeast Anticancer Drug Screen. Data for the sgs1 mgt1 strain (AID 161).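 Further: 0% = growth of cultures given vehicle only.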 As to conditions: S. cerevisiae sgs1 mgt1 strain, hits give high values. The method, boiled down:
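Genetically altered yeast, compound exposure, growth inhibition relative to vehicle.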

Experiment [4] can be described thus: NCI Yeast Anticancer Drug Screen. Data for the cln2 rad14 strain (AID 165).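 Further: 0% = growth equal to vehicle treated cultures.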 As to conditions: S. cerevisiae cln2 rad14 strain, hits give high values. The method, boiled down: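 Growth of compound-exposed yeast (cln2 rad14 genotype) measured and expressed as inhibition relative to vehicle.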
Experiment [5] in a line: NCI Yeast Anticancer Drug Screen. Data for the bub3 strain (AID 167). As to conditions: S. cerevisiae bub3 mutant strain, hits give high values. In outline: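 Growth of a checkpoint-deficient yeast mutant is measured after compound exposure. Values represent inhibition relative to vehicle.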
A short description of experiment [6]: NCI Yeast Anticancer Drug Screen. Data for the mlh1 rad18 strain (AID 175). The following applies: S. cerevisiae mlh1 rad18 strain growth inhibition, hits give high values. In outline: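 In this whole-cell yeast screen, a strain with altered DNA damage repair is challenged with compound, and its growth is measured against matched vehicle-treated controls.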
Setting [7] is: at 5.0 µM (retest, dose inferred, filed as 0.5).
Setting [8] is: at 50.0 µM (retest, dose inferred, filed as 5.0).

For `FC1(F)C2=C(SC3=C(S2)C(F)(F)C3(F)F)C1(F)F`, the growth inhibition was 9% in experiment [1] (setting [7]); 99% (active) in experiment [1] (setting [8]); 99.2% (active) in experiment [1] (at 50.0 µM); -4% in experiment [2] (setting [7]); 98% (active) in experiment [2] (setting [8]); 70.5% (active) in experiment [2] (at 50.0 µM). Besides, the growth inhibition was 38% in experiment [3] (setting [7]); 100% (active) in experiment [3] (setting [8]); 99.1% (active) in experiment [3] (at 50.0 µM); 6% in experiment [4] (setting [7]); 95% (active) in experiment [4] (setting [8]); 74.9% (active) in experiment [4] (at 50.0 µM). For the same compound, the growth inhibition is -7% in experiment [5] (setting [7]); 95% (active) in experiment [5] (setting [8]); 97.7% (active) in experiment [5] (at 50.0 µM); 19% in experiment [6] (setting [7]); 97% (active) in experiment [6] (setting [8]); 97.7% (active) in experiment [6] (at 50.0 µM).
Turning to `CCCC/C=C(/CCCNCCCC)[Si](C)(C)C`, the growth inhibition is 70% (active) in experiment [1] (setting [7]); 97% (active) in experiment [1] (setting [8]); 91.8% (active) in experiment [1] (at 50.0 µM); 72% (active) in experiment [2] (setting [7]); 99% (active) in experiment [2] (setting [8]); 93.7% (active) in experiment [2] (at 50.0 µM). Besides, the growth inhibition in experiment [3] (setting [7]) was 90% (active); in experiment [3] (setting [8]), 99% (active); in experiment [3] (at 50.0 µM) it was 94.2% (active); in experiment [4] (setting [7]), 73% (active); in experiment [4] (setting [8]) it was 98% (active); in experiment [4] (at 50.0 µM) it was 92.8% (active). The growth inhibition is 90% (active) in experiment [5] (setting [7]); 99% (active) in experiment [5] (setting [8]); 92.7% (active) in experiment [5] (at 50.0 µM); 91% (active) in experiment [6] (setting [7]); 98% (active) in experiment [6] (setting [8]); 91.9% (active) in experiment [6] (at 50.0 µM).
As for `N#CCCN(CCC#N)c1ccc(C(Sc2ccccc2)C(NC(=O)c2cc([N+](=O)[O-])ccc2Cl)C(=O)Sc2ccccc2)cc1` (configuration not stated), the growth inhibition in experiment [1] (setting [7]) is 29%; in experiment [1] (setting [8]), 74% (active); in experiment [1] (at 50.0 µM) it was 75.7% (active); in experiment [2] (setting [7]), 25%; in experiment [2] (setting [8]), 93% (active); in experiment [2] (at 50.0 µM), 58.8%. Also, the growth inhibition is 30% in experiment [3] (setting [7]); 85% (active) in experiment [3] (setting [8]); 51.3% in experiment [3] (at 50.0 µM); 16% in experiment [4] (setting [7]); 37% in experiment [4] (setting [8]); 51.6% in experiment [4] (at 50.0 µM). Further, the growth inhibition was 22% in experiment [5] (setting [7]); 91% (active) in experiment [5] (setting [8]); 74.7% (active) in experiment [5] (at 50.0 µM); 47% in experiment [6] (setting [7]); 85% (active) in experiment [6] (setting [8]); 73.3% (active) in experiment [6] (at 50.0 µM).
In the case of `CC(=O)c1c(O)c2cccc3c2n(c1=O)CCC3`, the growth inhibition in experiment [1] (setting [7]) is 26%; in experiment [1] (setting [8]), 99% (active); in experiment [1] (at 50.0 µM), 97.2% (active); in experiment [2] (setting [7]), -13%; in experiment [2] (setting [8]), 99% (active); in experiment [2] (at 50.0 µM), 91.6% (active). Further, the growth inhibition in experiment [3] (setting [7]) is 4%; in experiment [3] (setting [8]), 98% (active); in experiment [3] (at 50.0 µM), 94.9% (active); in experiment [4] (setting [7]), 3%; in experiment [4] (setting [8]), 98% (active); in experiment [4] (at 50.0 µM) it was 71.3% (active). Moreover, the growth inhibition in experiment [5] (setting [7]) was -2%; in experiment [5] (setting [8]), 99% (active); in experiment [5] (at 50.0 µM), 84.4% (active); in experiment [6] (setting [7]), 11%; in experiment [6] (setting [8]) it was 98% (active); in experiment [6] (at 50.0 µM) it was 95.3% (active).
On to `CCCCCCCCCCCCNCC(=O)O`, for which the growth inhibition in experiment [1] (setting [7]) is -2%; in experiment [1] (setting [8]), 80% (active); in experiment [1] (at 50.0 µM), 92.9% (active); in experiment [2] (setting [7]) it was 1%; in experiment [2] (setting [8]), 60%; in experiment [2] (at 50.0 µM), 87.6% (active). The growth inhibition in experiment [3] (setting [7]) was 3%; in experiment [3] (setting [8]), 23%; in experiment [3] (at 50.0 µM), 74.5% (active); in experiment [4] (setting [7]), 1%; in experiment [4] (setting [8]), 53%; in experiment [4] (at 50.0 µM), -6.3%. For the same compound, the growth inhibition in experiment [5] (setting [7]) is 7%; in experiment [5] (setting [8]) it was 67%; in experiment [5] (at 50.0 µM) it was 92.2% (active); in experiment [6] (setting [7]), 3%; in experiment [6] (setting [8]), 55%; in experiment [6] (at 50.0 µM), 92% (active).
Consider `COCCNC(=O)C1C(=O)N(CCOC)C(=O)/C1=N/N` (configuration not stated), for which the growth inhibition in experiment [1] (setting [7]) is 1%; in experiment [1] (setting [8]), -1%; in experiment [1] (at 50.0 µM) it was -33.3%; in experiment [2] (setting [7]), 1%; in experiment [2] (setting [8]), 5%; in experiment [2] (at 50.0 µM), 0.6%. Moreover, the growth inhibition is 8% in experiment [3] (setting [7]); -1% in experiment [3] (setting [8]); 13.6% in experiment [3] (at 50.0 µM); -2% in experiment [4] (setting [7]); 6% in experiment [4] (setting [8]); 35% in experiment [4] (at 50.0 µM). The growth inhibition is 0% in experiment [5] (setting [7]); 20% in experiment [5] (setting [8]); -0.25% in experiment [5] (at 50.0 µM); -3% in experiment [6] (setting [7]); -2% in experiment [6] (setting [8]); 5.5% in experiment [6] (at 50.0 µM).
For the compound `CCN(CC)c1ccc(NC(C(=O)c2ccc(Cl)cc2)c2ccc(Cl)cc2)cc1` (configuration not stated), the growth inhibition was -7% in experiment [1] (setting [7]); -10% in experiment [1] (setting [8]); 91.3% (active) in experiment [1] (at 50.0 µM); -2% in experiment [2] (setting [7]); -10% in experiment [2] (setting [8]); 91.2% (active) in experiment [2] (at 50.0 µM). The growth inhibition was -6% in experiment [3] (setting [7]); -9% in experiment [3] (setting [8]); 96.2% (active) in experiment [3] (at 50.0 µM); 2% in experiment [4] (setting [7]); -11% in experiment [4] (setting [8]); 93.3% (active) in experiment [4] (at 50.0 µM). Moreover, the growth inhibition in experiment [5] (setting [7]) is -1%; in experiment [5] (setting [8]) it was 8%; in experiment [5] (at 50.0 µM), 86.3% (active); in experiment [6] (setting [7]), -2%; in experiment [6] (setting [8]), -8%; in experiment [6] (at 50.0 µM), 95.6% (active).
Consider `CC1C(c2ccc(Cl)cc2)c2cc3c(cc2OC1N1CCOCC1)OCO3` (configuration not stated), for which the growth inhibition in experiment [1] (setting [7]) is -19%; in experiment [1] (setting [8]), 6%; in experiment [1] (at 50.0 µM) it was 48.4%; in experiment [2] (setting [7]) it was -30%; in experiment [2] (setting [8]) it was -7%; in experiment [2] (at 50.0 µM), 58.4%. Further, the growth inhibition in experiment [3] (setting [7]) is -24%; in experiment [3] (setting [8]), -4%; in experiment [3] (at 50.0 µM), 82.2% (active); in experiment [4] (setting [7]), -27%; in experiment [4] (setting [8]) it was 5%; in experiment [4] (at 50.0 µM), 90% (active). Moreover, the growth inhibition in experiment [5] (setting [7]) is -29%; in experiment [5] (setting [8]) it was -24%; in experiment [5] (at 50.0 µM), 91.3% (active); in experiment [6] (setting [7]), -39%; in experiment [6] (setting [8]), 8%; in experiment [6] (at 50.0 µM), 59.4%.
As to `c1ccc(CC(Cc2ccccc2)c2cccnc2)cc1`, the growth inhibition is 18% in experiment [1] (setting [7]); 84% (active) in experiment [1] (setting [8]); 98.7% (active) in experiment [1] (at 50.0 µM); 21% in experiment [2] (setting [7]); 62% in experiment [2] (setting [8]); 98.3% (active) in experiment [2] (at 50.0 µM). Also, the growth inhibition was 35% in experiment [3] (setting [7]); 89% (active) in experiment [3] (setting [8]); 98.7% (active) in experiment [3] (at 50.0 µM); 34% in experiment [4] (setting [7]); 66% in experiment [4] (setting [8]); 97.9% (active) in experiment [4] (at 50.0 µM). Besides, the growth inhibition was 43% in experiment [5] (setting [7]); 88% (active) in experiment [5] (setting [8]); 99% (active) in experiment [5] (at 50.0 µM); 25% in experiment [6] (setting [7]); 84% (active) in experiment [6] (setting [8]); 98.3% (active) in experiment [6] (at 50.0 µM).
